Reference: PubChem BioAssay (NCATS)
Results filed as inconclusive are left out. Calls of active or inactive are those of the source. The call rests on the fitted dose curve; in most records, active means well fitted curve in the direction sought with a large enough effect; inconclusive means small, poorly fitted or top-dose-only effect, or another doubt; inactive means no such curve, though single readings can be large; an effect the other way counts as inactive or inconclusive.

Columns and labels:
[1] = Quantitative High-Throughput drug screen in 47 multiple myeloma cell lines against the NCATS MIPE library collection: H1112_PLB cell viability assay (AID 1918967; further: nearly all actives have a fitted effect of over 30% in size)
Outline: (§1)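 Primary qHTS used for cherry-picking: cells at 500/well, library compounds for 48 h (37C, 5% CO2), luminescent ATP assay.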

[2] = Quantitative High-Throughput drug screen in 47 multiple myeloma cell lines against the NCATS MIPE library collection: Karpas25_ECACC cell viability assay (AID 1918968; further: nearly all actives have a fitted effect of over 35% in size)
Outline: as §1

[3] = Quantitative High-Throughput drug screen in 47 multiple myeloma cell lines against the NCATS MIPE library collection: KMS27_JCRB cell viability assay (AID 1918970); further: nearly all actives have a fitted effect of over 30% in size
Outline: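 KMS27_JCRB myeloma cells, 500 per well, exposed 48 h at 37 C, 5% CO2 to MIPE 4.0 compounds. Viability from ATP by CellTiter-Glo luminescence, normalized to DMSO (100%) and medium-only (0%) wells.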

[4] = Quantitative High-Throughput drug screen in 47 multiple myeloma cell lines against the NCATS MIPE library collection: KMS12PE_JCRB cell viability assay (AID 1918972); further: nearly all actives have a fitted effect of over 30% in size
Outline: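 Inhibition of cell viability is measured here. Each line was plated at 500 cells per well, treated with MIPE 4.0 drugs, kept 48 hours at 37C, then assayed for ATP content by CellTiter-Glo luminescence.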

[5] = Quantitative High-Throughput drug screen in 47 multiple myeloma cell lines against the NCATS MIPE library collection: OCIMY1_PLB cell viability assay (AID 1918979); further: nearly all actives have a fitted effect of over 35% in size
Outline: (§2)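 ATP-based luminescence (CellTiter-Glo, 5 min RT incubation) quantified surviving cells following two days' treatment with MIPE 4.0 agents at 37 °C, 5% CO2.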

[6] = Quantitative High-Throughput drug screen in 47 multiple myeloma cell lines against the NCATS MIPE library collection: LP1_DSMZ cell viability assay (AID 1918982); further: nearly all actives have a fitted effect of over 35% in size
Outline: as §2

[7] = Quantitative High-Throughput drug screen in 47 multiple myeloma cell lines against the NCATS MIPE library collection: L363_DSMZ cell viability assay (AID 1918984); further: nearly all actives have a fitted effect of over 40% in size
Outline: as §2

[8] = Quantitative High-Throughput drug screen in 47 multiple myeloma cell lines against the NCATS MIPE library collection: KMS12BM_JCRB cell viability assay (AID 1918971); further: nearly all actives have a fitted effect of over 35% in size
Outline: (§3)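 Myeloma cell lines, 500 cells per well, exposed to MIPE 4.0 library compounds for 48 h at 37C, 5% CO2. Viability from ATP by CellTiter-Glo luminescence; normalised to DMSO (100%) and media-only (0%) wells.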

[9] = Quantitative High-Throughput drug screen in 47 multiple myeloma cell lines against the NCATS MIPE library collection: KMS21BM_JCRB cell viability assay (AID 1918974); settings: ATP luminescence, 48 h; viability: at 45.8 µM (top of the series) unless noted
Outline: as §1

[10] = Quantitative High-Throughput drug screen in 47 multiple myeloma cell lines against the NCATS MIPE library collection: MMM1_PLB cell viability assay (AID 1918976); further: nearly all actives have a fitted effect of over 35% in size
Outline: as §2

[11] = Quantitative High-Throughput drug screen in 47 multiple myeloma cell lines against the NCATS MIPE library collection: MOLP8_DSMZ cell viability assay (AID 1918977); further: nearly all actives have a fitted effect of over 45% in size
Outline: as §2

[12] = Quantitative High-Throughput drug screen in 47 multiple myeloma cell lines against the NCATS MIPE library collection: NCIH929_DSMZ cell viability assay (AID 1918978); further: nearly all actives have a fitted effect of over 35% in size
Outline: as §2

[13] = Quantitative High-Throughput drug screen in 47 multiple myeloma cell lines against the NCATS MIPE library collection: MM1S_ATCC cell viability assay (AID 1918980); further: nearly all actives have a fitted effect of over 45% in size
Outline: as §2

[14] = Quantitative High-Throughput drug screen in 47 multiple myeloma cell lines against the NCATS MIPE library collection: KMS28PE_JCRB cell viability assay (AID 1918983); further: nearly all actives have a fitted effect of over 35% in size
Outline: as §2

[15] = Quantitative High-Throughput drug screen in 47 multiple myeloma cell lines against the NCATS MIPE library collection: MM1R_ATCC cell viability assay (AID 1918981); further: nearly all actives have a fitted effect of over 35% in size
Outline: as §2

[16] = Quantitative High-Throughput drug screen in 47 multiple myeloma cell lines against the NCATS MIPE library collection: KMS26_JCRB cell viability assay (AID 1918975); further: nearly all actives have a fitted effect of over 45% in size
Outline: as §3

[17] = Quantitative High-Throughput drug screen in 47 multiple myeloma cell lines against the NCATS MIPE library collection: OCIMY7_PLB cell viability assay (AID 1918987); further: nearly all actives have a fitted effect of over 65% in size
Outline: as §2

[18] = Quantitative High-Throughput drug screen in 47 multiple myeloma cell lines against the NCATS MIPE library collection: OCIMY5_PLB cell viability assay (AID 1918988); further: nearly all actives have a fitted effect of over 65% in size
Outline: as §2

[19] = Quantitative High-Throughput drug screen in 47 multiple myeloma cell lines against the NCATS MIPE library collection: KMS20_JCRB cell viability assay (AID 1918973); further: nearly all actives have a fitted effect of over 45% in size
Outline: as §1

[20] = Quantitative High-Throughput drug screen in 47 multiple myeloma cell lines against the NCATS MIPE library collection: KMS34_JCRB cell viability assay (AID 1918985); further: nearly all actives have a fitted effect of over 40% in size
Outline: as §2
Potency means the concentration at half of the fitted maximal effect.

O=C1NC(=O)C(c2ccccc2[N+](=O)[O-])=C1Nc1ccc(O)c(Cl)c1
inactive: Potency [1] | Potency [3] | Potency [5] | Potency [6] | Potency [7]
active: Potency [2] 13.2 µM | Potency [4] 10.5 µM

C[Se]CCC(N)C(=O)O (configuration not stated)
active: viability [9] 325% [at 92.2 µM] | Potency [10] 0.855 µM
inactive: Potency [1] | Potency [2] | Potency [8] | Potency [4] | Potency [11] | Potency [12] | Potency [5] | Potency [13] | Potency [6] | Potency [14] | Potency [7]

Nc1nc(OCc2ccccc2)c2[nH]cnc2n1
inactive: Potency [1] | Potency [8] | Potency [15] | Potency [6]
active: Potency [2] 16.6 µM | Potency [9] 4.69 µM | Potency [13] 14.8 µM

O=C(CCc1ccc(O)cc1)c1c(O)cc(O)cc1O
active: Potency [1] 0.148 µM | Potency [3] 1.05 µM | Potency [8] 0.332 µM | Potency [16] 0.166 µM | Potency [15] 0.148 µM | Potency [14] 0.935 µM | Potency [7] 0.935 µM | Potency [17] 0.148 µM | Potency [18] 0.132 µM

NNc1nncc2ccccc12
inactive: Potency [1] | Potency [3] | Potency [8] | Potency [4] | Potency [19] | Potency [16] | Potency [12] | Potency [5] | Potency [13] | Potency [15] | Potency [6] | Potency [14] | Potency [7] | Potency [20]

Oc1ccc2ccccc2c1SSc1c(O)ccc2ccccc12
active: Potency [1] 11.8 µM | Potency [3] 18.7 µM | Potency [4] 20.9 µM | Potency [19] 9.35 µM | Potency [16] 9.35 µM | Potency [10] 20.9 µM | Potency [12] 8.33 µM | Potency [5] 20.9 µM | Potency [13] 14.8 µM | Potency [15] 14.8 µM | Potency [6] 23.5 µM | Potency [7] 13.2 µM | Potency [20] 5.9 µM | Potency [17] 4.69 µM | Potency [18] 14.8 µM

NS(=O)(=O)c1cc(C(=O)O)c(NCc2ccco2)cc1Cl
active: Potency [16] 0.209 µM
inactive: Potency [1] | Potency [3] | Potency [8] | Potency [4] | Potency [12] | Potency [15] | Potency [6] | Potency [7] | Potency [20]

COC(=O)C1=C(C)NC(C)=C(C(=O)OCCCN2CCC(c3ccccc3)(c3ccccc3)CC2)C1c1cccc([N+](=O)[O-])c1 (configuration not stated)
inactive: Potency [1] | Potency [3] | Potency [4] | Potency [19] | Potency [12] | Potency [5] | Potency [6] | Potency [14]
active: Potency [15] 20.9 µM | Potency [20] 3.32 µM

Cn1c(NCCN(CCO)CCCc2ccc([N+](=O)[O-])cc2)cc(=O)n(C)c1=O
active: Potency [3] 26.4 µM | Potency [4] 20.9 µM | Potency [9] 10.5 µM | Potency [13] 23.5 µM
inactive: Potency [1] | Potency [16] | Potency [5] | Potency [20]

CC(C)(S)[C@@H](N)C(=O)O
inactive: Potency [1] | Potency [3] | Potency [4] | Potency [9] | Potency [16] | Potency [12] | Potency [5] | Potency [6] | Potency [7]

O=c1c(O)c(-c2cc(O)c(O)c(O)c2)oc2cc(O)cc(O)c12
active: Potency [8] 23.5 µM | Potency [11] 18.7 µM | Potency [15] 20.9 µM | Potency [14] 23.5 µM | Potency [18] 23.5 µM
inactive: Potency [1] | Potency [4] | Potency [19] | Potency [5]

CCCc1cc(=O)[nH]c(=S)[nH]1
active: Potency [13] 2.64 µM
inactive: Potency [1] | Potency [8] | Potency [4] | Potency [16] | Potency [11] | Potency [12] | Potency [6] | Potency [14] | Potency [20] | Potency [17] | Potency [18]

Cc1cc(C2CCCCC2)n(O)c(=O)c1
active: Potency [1] 13.2 µM | Potency [3] 5.26 µM | Potency [8] 8.33 µM | Potency [4] 11.8 µM | Potency [19] 11.8 µM | Potency [16] 10.5 µM | Potency [12] 7.43 µM | Potency [5] 16.6 µM | Potency [13] 0.935 µM | Potency [15] 1.48 µM | Potency [6] 14.8 µM | Potency [7] 7.43 µM | Potency [20] 5.26 µM | Potency [18] 2.09 µM

CCOC(=O)C(C)Oc1cccc2c(=O)n(CC(=O)Nc3ccc4c(c3)OCCO4)ccc12 (configuration not stated)
active: Potency [8] 23.5 µM | Potency [7] 9.35 µM
inactive: Potency [1] | Potency [3] | Potency [4] | Potency [12] | Potency [20]

CNC[C@H](O)c1ccc(O)c(O)c1
active: Potency [8] 19.1 µM | Potency [19] 10.8 µM | Potency [16] 10.8 µM | Potency [11] 8.55 µM | Potency [13] 17.1 µM | Potency [15] 6.05 µM | Potency [6] 30.3 µM | Potency [14] 13.6 µM | Potency [20] 30.3 µM
inactive: Potency [1] | Potency [4] | Potency [12] | Potency [7]

CC(C)Oc1ccc2c(=O)c(-c3ccccc3)coc2c1
active: viability [9] 387% | Potency [13] 13.2 µM
inactive: Potency [1] | Potency [3] | Potency [12] | Potency [15] | Potency [20]

O=C(CS(=O)Cc1ccco1)NCC=CCOc1cc(CN2CCCCC2)ccn1 (configuration not stated)
inactive: Potency [1] | Potency [3] | Potency [8] | Potency [19] | Potency [5] | Potency [15] | Potency [6] | Potency [7] | Potency [20]

O=C(O)c1cc(=O)c2c(OCC(O)COc3cccc4oc(C(=O)O)cc(=O)c34)cccc2o1
inactive: Potency [1] | Potency [2] | Potency [12] | Potency [15] | Potency [6] | Potency [14] | Potency [17]

Cc1ccc(Nc2nccc(N(C)c3ccc4c(C)n(C)nc4c3)n2)cc1S(N)(=O)=O
active: Potency [1] 16.6 µM | Potency [3] 20.9 µM | Potency [8] 18.7 µM | Potency [16] 23.5 µM | Potency [7] 11.8 µM | Potency [17] 18.7 µM | Potency [18] 16.6 µM
